The source made the active and inactive calls. Rule for the calls: active = hit-call score of the fitted dose curve at least 0.9, where 1 is the maximum; inactive = score below 0.9.
These compounds were tested on Thrombomodulin, THBD (gene 7056) (assay: BSK_3C_Thrombomodulin: BioMAP Diversity Plus: 3C Assay for Thrombomodulin Biomarker Activity (AID 2283029)). Conditions: primary human endothelial cells (HUVEC); actives raise or lower the signal.
Method: BSK_3C is a cell-based, multiplexed-readout assay that uses umbilical vein endothelium, a human vascular primary cell, with measurements taken at 24 hours after chemical dosing in a 96-well plate.BSK_3C_Thrombomodulin is an assay component measured in the BSK_3C assay. It measures Thrombomodulin antibody related to regulation of gene expression using ELISA technology.Data from the assay component BSK_3C_Thrombomodulin was analyzed into 1 assay endpoint. This assay endpoint, BSK_3C_Thrombomodulin, was analyzed with bidirectional fitting relative to DMSO as the negative control and baseline of activity. Using a type of binding reporter, gain or loss-of-signal activity can be used to understand changes in the signaling as they relate to the gene THBD. Furthermore, this assay endpoint can be referred to as a primary readout, because this assay has produced multiple assay endpoints where this one serves a signaling function. To generalize the intended target to other relatable targets, this assay endpoint is annotated to the gpcr intended target family, where the subfamily is rhodopsin-like receptor.
The levels of cell surface (or secreted, indicated by the prefix "s") biomarker endpoints were measured by ELISA. Overt cytotoxicity to cells in confluent adherent cultures (all systems other than the BT system) was assessed by measuring total protein levels using sulforhodamine B (SRB) staining in parallel cultures at the time of biomarker measurements, indicated as SRB endpoints. For proliferation assays for adherent cell types, individual cell types are cultured at sub-confluence and relative cell numbers quantified by SRB staining at time points optimized for each system (48 h: 3C and CASM3C systems; 72 h: BT and HDF3CGF systems; 96 h: SAg system). SRB was performed by staining cells with 0.1% SRB after fixation with 10% TCA and reading wells at 560 nm.Viability and proliferation of PBMC (T cells) was quantified by Alamar Blue reduction for the SAg and BT systems. For PBMC viability (referred to as PBMC Cytotoxicity within the assay endpoint names), cells were plated (75,000/well in a 96-well plate) and then chemical samples added for 1 h before addition of activators, SEB and TSST-1 (20 ng/mL final concentration each). Cells were incubated for 90 h. Then, Alamar Blue (20 uL/well) (Invitrogen, Cat DAL1100) was added for 6 h, and the plates were read with a fluorescence microplate reader at 546/580 nm (excitation/emission). For PBMC proliferation, cells were plated and activated as above but incubated for only 16 h prior to addition of Alamar Blue. Plates were read after 6 h.

| Compound | outcome | AC50 |
| --- | --- | --- |
| Cc1cc(C2(c3cc(C)c(O)cc3C)OS(=O)(=O)c3ccccc32)c(C)cc1O | inactive |  |
| Nc1cc([N+](=O)[O-])ccc1Cl | inactive |  |
| CCCCC(CC)COC(=O)/C=C\C(=O)OCC(CC)CCCC (stereo not given) | inactive |  |
| Nc1cc([N+](=O)[O-])ccc1O | inactive |  |
| N#Cc1ccc(CC(=NNC(=O)Nc2ccc(OC(F)(F)F)cc2)c2cccc(C(F)(F)F)c2)cc1 | inactive |  |
| CC[Si](OC(C)=O)(OC(C)=O)OC(C)=O | inactive |  |
| O=[N+]([O-])c1cc(C(F)(F)F)ccc1Cl | inactive |  |
| OC[C@H]1O[C@H](O[C@]2(CCl)O[C@H](CCl)[C@@H](O)[C@@H]2O)[C@H](O)[C@@H](O)[C@H]1Cl | inactive |  |
| O=C1CCCCCCCCCCCCCCO1 |  | 20 µM (active) |
| C=C(C)C(=O)O[C@H]1C[C@@H]2CC[C@@]1(C)C2(C)C | inactive |  |
| CCC(=O)OCc1ccccc1 | inactive |  |
| CC1COc2ccccc2N1C(=O)C(Cl)Cl (stereo not given) | inactive |  |
| C#C[C@]1(O)CC[C@H]2[C@@H]3CCC4=Cc5oncc5C[C@]4(C)[C@H]3CC[C@@]21C | inactive |  |
| OC1OC[C@@H](O)[C@H](O)[C@H]1O (stereo not given in full) | inactive |  |
| CCCCC(CC)COCCC#N (stereo not given) | inactive |  |
| Cc1ccc(O)c(C(C)(C)C)c1 |  | 30.8 µM (active) |
| O=C(O)c1cn(-c2ccc(F)cc2)c2cc(N3CCNCC3)c(F)cc2c1=O | inactive |  |
| CC(=O)O[C@]1(C(C)=O)CC[C@H]2[C@@H]3C[C@H](C)C4=CC(=O)CC[C@]4(C)[C@H]3CC[C@@]21C | inactive |  |
| CCn1c2ccccc2c2cc(N)ccc21 | inactive |  |
| CNC[C@H](O)c1cccc(O)c1 | inactive |  |

| Compound | outcome | AC50 |
| --- | --- | --- |
| NCCNCCN | inactive |  |
| CCCCCCCCCCCCCCCCCC(=O)OCC(CC)CCCC (stereo not given) | inactive |  |
| CC(C)(COC(=O)c1ccccc1)COC(=O)c1ccccc1 | inactive |  |
| CC(=O)Nc1ccccc1O | inactive |  |
| C[C@H]1C[C@@H]2[C@H]([C@@H](O)C[C@@]3(C)[C@H]2CC[C@]3(O)C(=O)CO)[C@@]2(C)C=CC(=O)C=C12 | inactive |  |
| O=C=NC1CCC(CC2CCC(N=C=O)CC2)CC1 (stereo not given) | inactive |  |
| CCc1c(C)cc(N)c(CC)c1N | inactive |  |
| O=C(O)c1ccc([N+](=O)[O-])cc1 | inactive |  |
| CC(C)c1ccc(C(C)C)cc1 | inactive |  |
| c1ccc2sc(SN(C3CCCCC3)C3CCCCC3)nc2c1 | inactive |  |
| Cc1ccc2n[nH]nc2c1 | inactive |  |
| BrC1CCC(Br)C(Br)CCC(Br)C(Br)CCC1Br (stereo not given) | inactive |  |
| Cc1ccc(Nc2ccc(O)c3c2C(=O)c2ccccc2C3=O)cc1 | inactive |  |
| C=C[Si](OCC)(OCC)OCC | inactive |  |
| CC(=O)[C@H]1CC[C@H]2[C@@H]3CC=C4C[C@@H](O)CC[C@]4(C)[C@H]3CC[C@]12C | inactive |  |
| CC(=O)/C=C/C1=C(C)CCCC1(C)C | inactive |  |
| CC1CCC(C(C)CS)CC1S (stereo not given) | inactive |  |
| COc1cc(C=O)ccc1OC(=O)C(C)C | inactive |  |
| CCCCCCCCC=O | inactive |  |
| CC(=O)OCCC(C)CC(C)(C)C (stereo not given) | inactive |  |
